# Assay results reported in PubChem BioAssay (NCATS).
# Where “and” joins values, the source holds several entries; their conditions need not be identical. Equal values may be shown once. Inconclusive results are not listed. A call without a number means that no potency is given here. Calls of active or inactive are those of the source. Unless noted, calls come from the whole dose curve; as a rule, active = well fitted curve in the direction sought with a large enough effect; inconclusive = small, poorly fitted or top-dose-only effect, or another doubt; inactive = no such curve, though single readings can be large; an effect the other way counts as inactive or inconclusive.
# Tests used:
# [1] = Primary qHTS for small molecule stabilizers of the endoplasmic reticulum resident proteome: Secreted ER Calcium Modulated Protein (SERCaMP) assay (AID 1508630)
# Outline: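 GLuc-SERCaMP-expressing SH-SY5Y cells, pretreated 16 h with compound, are challenged with thapsigargin to empty ER calcium stores; after 4 h, coelenterazine is added directly to the medium and luminescence is imaged.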
# [2] = A High-Content qHTS Against Drug Library for the Identification of Small Molecules that Inhibit DYT1 Early Onset Primary Dystonia-Associated Cell Pathology (AID 1645839; calls by dose curve; note: series mostly up to about 46 µM)
# Outline: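 In this high-content image screen, delE TorsinA mislocalization in inducible Flp-In 293 cells is scored as %pathology, with cell count serving as the counterscreen. Compound exposure lasts 48 h under tetracycline induction in reduced-serum medium.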
# [3] = molecular target: Cytochrome P450 2D6 (Homo sapiens) (UniProt P10635); experiment: Cytochrome P450 family 2 subfamily D member 6 (CYP2D6) small molecule antagonists: luciferase biochemical (cell-free) qHTS assay (AID 1645840; active = well fitted curve in the direction sought with a large enough effect in the repeat runs; an effect the other way counts as inactive or inconclusive; note: nearly all actives have a fitted effect of over 55% in size; note: potency is the fitted concentration of half-maximal effect; for activity change, negative = inhibition: series mostly up to about 57 µM)
# Chain of Cytochrome P450 2D6 (Homo sapiens) (P10635 whole entry, looked up): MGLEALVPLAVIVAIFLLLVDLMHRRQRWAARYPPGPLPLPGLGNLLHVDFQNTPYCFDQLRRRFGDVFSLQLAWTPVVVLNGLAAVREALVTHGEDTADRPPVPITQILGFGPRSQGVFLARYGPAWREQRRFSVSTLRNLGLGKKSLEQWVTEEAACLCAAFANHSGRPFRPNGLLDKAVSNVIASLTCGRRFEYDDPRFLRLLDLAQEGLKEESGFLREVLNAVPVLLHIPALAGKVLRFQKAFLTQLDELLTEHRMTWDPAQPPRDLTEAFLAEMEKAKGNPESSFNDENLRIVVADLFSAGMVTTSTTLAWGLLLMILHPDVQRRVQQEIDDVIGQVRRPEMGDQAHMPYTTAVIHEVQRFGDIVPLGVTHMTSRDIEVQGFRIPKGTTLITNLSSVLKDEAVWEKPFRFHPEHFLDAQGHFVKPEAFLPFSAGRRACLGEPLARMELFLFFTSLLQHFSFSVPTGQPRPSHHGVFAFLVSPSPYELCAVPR
# Outline: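 P450-Glo luminescent screen: recombinant CYP2D6 enzyme–proluciferin substrate mix preincubated with compound 10 min at room temperature, then NADPH regeneration added for 1 h at room temperature. Detection reagent added for 20 min; luciferin light read as relative luminescence units.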
# [4] = molecular target: Cytochrome P450 2C9 (Homo sapiens) (UniProt P11712); experiment: Cytochrome P450 family 2 subfamily C member 9 (CYP2C9) small molecule antagonists: luciferase biochemical (cell-free) qHTS assay (AID 1645842; active = well fitted curve in the direction sought with a large enough effect in the repeat runs; an effect the other way counts as inactive or inconclusive; note: nearly all actives have a fitted effect of over 55% in size; note: potency is the fitted concentration of half-maximal effect; for activity change, negative = inhibition: series mostly up to about 57 µM)
# Chain of Cytochrome P450 2C9 (Homo sapiens) (P11712 whole entry, looked up): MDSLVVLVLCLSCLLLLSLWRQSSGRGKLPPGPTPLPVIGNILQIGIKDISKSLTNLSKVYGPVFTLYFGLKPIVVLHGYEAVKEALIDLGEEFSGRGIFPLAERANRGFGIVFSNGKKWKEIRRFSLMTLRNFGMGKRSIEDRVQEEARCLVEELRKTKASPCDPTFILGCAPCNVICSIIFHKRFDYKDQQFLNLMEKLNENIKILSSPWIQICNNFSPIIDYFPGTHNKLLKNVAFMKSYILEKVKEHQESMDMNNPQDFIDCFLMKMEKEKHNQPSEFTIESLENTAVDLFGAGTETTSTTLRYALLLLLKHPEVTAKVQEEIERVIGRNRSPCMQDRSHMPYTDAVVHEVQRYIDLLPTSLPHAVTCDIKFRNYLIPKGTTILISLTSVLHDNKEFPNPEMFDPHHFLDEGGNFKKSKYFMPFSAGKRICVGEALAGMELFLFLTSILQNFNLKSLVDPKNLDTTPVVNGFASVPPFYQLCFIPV
# Outline: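 Luminescence, after 20 min with luciferin detection reagent, reflected CYP2C9 turnover during a 1 h NADPH-driven reaction at 37C. Enzyme-substrate mix contained 0.4% bovine serum albumin and was preincubated with compound 10 min at room temperature.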
# [5] = molecular target: Cytochrome P450 3A4 (Homo sapiens) (UniProt P08684); experiment: Cytochrome P450 family 3 subfamily A member 4 (CYP3A4) small molecule antagonists: luciferase qHTS assay (AID 1645841; active = well fitted curve in the direction sought with a large enough effect in the repeat runs; an effect the other way counts as inactive or inconclusive; note: nearly all actives have a fitted effect of over 45% in size; note: potency is the fitted concentration of half-maximal effect)
# Chain of Cytochrome P450 3A4 (Homo sapiens) (P08684 whole entry, looked up): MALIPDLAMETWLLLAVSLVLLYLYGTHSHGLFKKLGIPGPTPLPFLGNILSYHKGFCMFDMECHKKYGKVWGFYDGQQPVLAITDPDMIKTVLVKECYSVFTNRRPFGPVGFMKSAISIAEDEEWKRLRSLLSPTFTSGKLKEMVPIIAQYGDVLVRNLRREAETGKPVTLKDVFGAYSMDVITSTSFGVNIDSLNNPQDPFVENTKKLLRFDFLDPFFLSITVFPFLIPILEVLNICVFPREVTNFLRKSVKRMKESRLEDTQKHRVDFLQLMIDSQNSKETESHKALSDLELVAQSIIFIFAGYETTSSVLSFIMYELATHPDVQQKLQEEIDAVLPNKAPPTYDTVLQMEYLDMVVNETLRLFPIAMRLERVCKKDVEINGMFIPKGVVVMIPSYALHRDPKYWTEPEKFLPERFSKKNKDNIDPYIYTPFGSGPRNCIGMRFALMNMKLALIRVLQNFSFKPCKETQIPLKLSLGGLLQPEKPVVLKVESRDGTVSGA
# Outline: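 Luminescent CYP3A4 activity readout: compounds plus enzyme-substrate mix 10 min at room temperature, reaction started with NADPH regenerating system for 1 h, stopped with detection reagent, read after 20 min. Ketoconazole served as control.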
# [6] = Primary qHTS for inhibitors of nuclear receptor binding SET domain protein 2 (NSD2) in an isogenic RCH-ACV NSD2 p.E1099K mutant (9B) (AID 1645876); note: nearly all actives have a fitted effect of over 70% in size; note: potency is the fitted concentration of half-maximal effect
# [7] = Counterscreen qHTS for small molecule stabilizers of the endoplasmic reticulum resident proteome: GLuc-NoTag assay (AID 1508627); note: potency is the fitted concentration of half-maximal effect;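 for activity change, negative = inhibition: SH-SY5Y cells given compound then 100 nM thapsigargin to empty ER calcium; series mostly up to about 76 µM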
# Outline: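 Luminescence of Gaussia luciferase secreted into the medium (coelenterazine, 0.07x final, unlysed cells) was the read-out. Human SH-SY5Y neuroblastoma cells constitutively secreting untagged GLuc received compound for 19 h, then 100 nM thapsigargin for 4 h.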
# [8] = Confirmatory qHTS for small molecule stabilizers of the endoplasmic reticulum resident proteome: Secreted ER Calcium Modulated Protein (SERCaMP) assay (AID 1508628); note: nearly all actives have a fitted effect of over 40% in size; note: potency is the fitted concentration of half-maximal effect
# Outline: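 We seeded SH-SY5Y-GLuc-SERCaMP cells, added compounds (three concentrations in the primary run, eleven up to 76.6 uM in confirmation), incubated 16 h, depleted ER calcium with thapsigargin, and read luciferase 4 h later.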
# [9] = Cell Viability qHTS for small molecule stabilizers of the endoplasmic reticulum resident proteome (AID 1508629); conditions: cell viability counter-screen, 100 nM thapsigargin for final 4 h;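 note: human SH-SY5Y neuroblastoma cells carrying the GLuc-SERCaMP reporter; compound exposure about 46 h in total before the viability read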
smiles,measurement,setting,value
CCc1oc2ccccc2c1C(=O)c1cc(Br)c(O)c(Br)c1,Potency,[1],inactive
COc1cc(N)c(Cl)cc1C(=O)NC1CCN(Cc2ccccc2)CC1,Potency,[1],inactive
same,Potency,[2],inactive
same,Potency,[3],0.0219 µM (active)
same,Potency,[4],inactive
NCc1ccccc1Sc1ccccc1CO,Potency,[1],inactive
same,Potency,[2],inactive
same,Potency,[3],4.9 µM (active)
same,Potency,[4],15.5 µM (active)
CC(C)[N+](C)(C)CC(O)COc1cccc2ccccc12 (stereo unspecified),Potency,[1],inactive
same,Potency,[2],inactive
same,Potency,[3],6.92 µM (active)
Nc1nc(-c2ccccc2)c(Br)c(=O)[nH]1,Potency,[1],inactive
same,Potency,[2],inactive
same,Potency,[3],inactive
same,Potency,[5],inactive
same,Potency,[4],inactive
same,Potency,[6],inactive
CC1(COc2ccc(CC3SC(=O)NC3=O)cc2)CCCCC1 (stereo unspecified),Potency,[1],inactive
CC(C)Cc1ccc(CC(=O)O)cc1,Potency,[1],inactive
same,Potency,[2],inactive
same,Potency,[3],inactive
O=C1c2cccc3c2[C@H](CCC3)CN1[C@@H]1CN2CCC1CC2,Potency,[1],inactive
same,Potency,[2],inactive
O=C1OC2(c3ccccc31)c1cc(Br)c(O)c(Br)c1Oc1c2cc(Br)c(O)c1Br,Potency,[7],inactive
same,Potency,[5],17.4 µM (active)
O=C1C(=O)c2ccccc2C(O)=C1C1CCC(c2ccc(Cl)cc2)CC1 (stereo unspecified),Potency,[1],inactive
same,Potency,[2],inactive
same,Potency,[3],inactive
same,Potency,[5],inactive
same,Potency,[4],inactive
same,Potency,[6],inactive
COc1cc(O)c(C(=O)c2ccccc2)cc1S(=O)(=O)O,Potency,[1],inactive
same,Potency,[2],inactive
CN1CCC(OC(c2ccccc2)c2ccccc2)CC1,Potency,[7],inactive
same,Potency,[8],inactive
same,max response,[9],7.61% (inactive)
same,Potency,[6],inactive
NC(=O)c1ccccc1O,Potency,[1],inactive
same,Potency,[2],inactive
same,Potency,[3],inactive
same,Potency,[4],inactive
CN(CCCN1c2ccccc2CCc2ccccc21)CC(=O)c1ccc(Cl)cc1,Potency,[7],inactive
same,Potency,[8],31.6 µM (active) and 39.8 µM (active)
same,max response,[9],24.4% (inactive)
same,Potency,[3],6.09 µM (active)
same,Potency,[4],12.1 µM (active)
Cc1cc(CC(=O)O)c(C)n1-c1ccc(Cl)cc1,Potency,[1],inactive
same,Potency,[2],inactive
same,Potency,[3],inactive
CN1CCC[C@@H]1CCO[C@](C)(c1ccccc1)c1ccc(Cl)cc1,Potency,[8],15.8 µM (active)
same,Potency,[6],21.1 µM (active)
CCNC(=O)/C=C/c1cccc(Br)c1,Potency,[1],inactive
same,Potency,[2],inactive
same,Potency,[3],inactive
same,Potency,[4],inactive
CC(C)(Cc1c[nH]c2ccccc12)NCC(O)COc1ccccc1C#N (stereo unspecified),Potency,[7],inactive
same,max response,[9],-6.12% (inactive)
same,Potency,[1],inactive
same,Potency,[4],inactive
C#C[C@]1(O)CC[C@H]2[C@@H]3CCC4=Cc5oncc5C[C@]4(C)[C@H]3CC[C@@]21C,Potency,[1],inactive
CCc1ccc(C(=O)C(C)CN2CCCCC2)cc1 (stereo unspecified),Potency,[1],inactive
same,Potency,[2],inactive
same,Potency,[3],0.871 µM (active)
same,Potency,[4],inactive
CCCCCCCCCCCCCCC[C@H](O)[C@@H](N)CO,Potency,[7],inactive
same,Potency,[8],inactive
same,"activity change, negative = inhibition",[1],-27.1% [at 3.88 µM] (inactive)
same,Potency,[3],9.77 µM (active)
same,Potency,[4],inactive
same,Potency,[6],4.73 µM (active)
CCOC(=O)Nc1ccc2c(c1)N(C(=O)CCN1CCOCC1)c1ccccc1S2,Potency,[1],inactive
same,Potency,[2],inactive
C=CCN1CCc2nc(N)sc2CC1,Potency,[7],inactive
same,Potency,[8],inactive
same,max response,[9],-7.52% (inactive)
same,Potency,[1],inactive
same,Potency,[2],inactive
same,Potency,[3],inactive
same,Potency,[4],inactive
same,Potency,[6],inactive
CCC1NC(=O)c2cc(S(N)(=O)=O)c(Cl)cc2N1 (stereo unspecified),Potency,[1],inactive
same,Potency,[2],inactive
CC(=C(CCOC(=O)C(C)C)SSC(CCOC(=O)C(C)C)=C(C)N(C=O)Cc1cnc(C)nc1N)N(C=O)Cc1cnc(C)nc1N,Potency,[1],inactive
same,Potency,[2],inactive
same,Potency,[3],inactive
same,Potency,[4],inactive
CCCN(CCc1cccs1)[C@H]1CCc2c(O)cccc2C1,Potency,[1],inactive
same,Potency,[2],inactive
same,Potency,[3],169 nM (active) and 195 nM (active)
same,Potency,[4],inactive
CC(=O)OCC1=C(C(=O)O)N2C(=O)[C@@H](NC(=O)CSc3ccncc3)[C@H]2SC1,Potency,[1],inactive
same,Potency,[2],inactive
same,Potency,[3],13.8 µM (active)
same,Potency,[4],11 µM (active)
CN1CCN(C2=Nc3cc(F)ccc3Cc3ccccc32)CC1,Potency,[7],28.2 µM (active)
same,Potency,[8],39.8 µM (active)
same,Potency,[2],inactive
same,Potency,[4],inactive
O=S(c1cc(Cl)cc(Cl)c1O)c1cc(Cl)cc(Cl)c1O,Potency,[1],inactive
C=C[C@H]1CN2CC[C@H]1C[C@@H]2[C@@H](O)c1ccnc2ccc(OC)cc12,Potency,[7],inactive
same,Potency,[2],inactive
NC(=O)C1(N2CCCCC2)CCN(CCCC(=O)c2ccc(F)cc2)CC1,Potency,[1],inactive
same,Potency,[2],inactive
same,Potency,[3],4.36 µM (active)
same,Potency,[5],inactive
same,Potency,[4],inactive
same,Potency,[6],inactive
CCOc1cc(OCC)c(C(=O)CCC(=O)O)cc1OCC,Potency,[7],inactive
same,Potency,[8],inactive
same,max response,[9],24.8% (inactive)
same,Potency,[2],inactive
same,Potency,[3],inactive
same,Potency,[4],inactive
same,Potency,[6],inactive
Cc1cn([C@H]2C[C@H](F)[C@@H](CO)O2)c(=O)[nH]c1=O,Potency,[1],inactive
same,Potency,[2],inactive
same,Potency,[3],inactive
same,Potency,[5],inactive
same,Potency,[4],inactive
same,Potency,[6],inactive
CC(=O)OC[C@H]1O[C@@H](n2ncc(=O)[nH]c2=O)[C@H](OC(C)=O)[C@@H]1OC(C)=O,Potency,[1],inactive
same,Potency,[2],inactive
same,Potency,[3],7.76 µM (active)
same,Potency,[4],inactive
NS(=O)(=O)Cc1noc2ccccc12,Potency,[1],inactive
same,Potency,[2],inactive
same,Potency,[3],inactive
same,Potency,[5],inactive
same,Potency,[4],inactive
COc1ccc(C(=O)c2ccccc2)c(O)c1,Potency,[1],inactive
same,Potency,[2],inactive
same,Potency,[3],inactive
CC(=O)NC(=O)c1ccccc1O,Potency,[1],inactive
same,Potency,[2],inactive
same,Potency,[3],inactive
same,Potency,[4],inactive
O=C(O)CCc1nc2ccccc2[nH]1,Potency,[1],inactive
same,Potency,[2],inactive
same,Potency,[3],inactive
same,Potency,[4],inactive
same,Potency,[6],inactive
CN1CCN(c2c(F)cc3c(=O)c(C(=O)O)cn4c3c2SCC4)CC1,Potency,[1],inactive
same,Potency,[2],inactive
same,Potency,[3],inactive
same,Potency,[4],inactive
